Test results taken from ChEMBL document CHEMBL3988442, “University of Dundee, Small-Polar-MMV Screening Library” (2021).
For some of these results: Measured potencies and affinities stand elsewhere.

How the values were obtained:
Set-up in all cases: scale not given: direction of the effect not stated beside the values
[1] = biological target: Protein translocase subunit SecA (Escherichia coli (strain K12)) (UniProt P10408); experiment: Assay to Identify E. coli SecA ATPase Inhibitors; assay type: functional; settings: 30 µM
Chain of Protein translocase subunit SecA (Escherichia coli (strain K12)) (P10408 whole entry): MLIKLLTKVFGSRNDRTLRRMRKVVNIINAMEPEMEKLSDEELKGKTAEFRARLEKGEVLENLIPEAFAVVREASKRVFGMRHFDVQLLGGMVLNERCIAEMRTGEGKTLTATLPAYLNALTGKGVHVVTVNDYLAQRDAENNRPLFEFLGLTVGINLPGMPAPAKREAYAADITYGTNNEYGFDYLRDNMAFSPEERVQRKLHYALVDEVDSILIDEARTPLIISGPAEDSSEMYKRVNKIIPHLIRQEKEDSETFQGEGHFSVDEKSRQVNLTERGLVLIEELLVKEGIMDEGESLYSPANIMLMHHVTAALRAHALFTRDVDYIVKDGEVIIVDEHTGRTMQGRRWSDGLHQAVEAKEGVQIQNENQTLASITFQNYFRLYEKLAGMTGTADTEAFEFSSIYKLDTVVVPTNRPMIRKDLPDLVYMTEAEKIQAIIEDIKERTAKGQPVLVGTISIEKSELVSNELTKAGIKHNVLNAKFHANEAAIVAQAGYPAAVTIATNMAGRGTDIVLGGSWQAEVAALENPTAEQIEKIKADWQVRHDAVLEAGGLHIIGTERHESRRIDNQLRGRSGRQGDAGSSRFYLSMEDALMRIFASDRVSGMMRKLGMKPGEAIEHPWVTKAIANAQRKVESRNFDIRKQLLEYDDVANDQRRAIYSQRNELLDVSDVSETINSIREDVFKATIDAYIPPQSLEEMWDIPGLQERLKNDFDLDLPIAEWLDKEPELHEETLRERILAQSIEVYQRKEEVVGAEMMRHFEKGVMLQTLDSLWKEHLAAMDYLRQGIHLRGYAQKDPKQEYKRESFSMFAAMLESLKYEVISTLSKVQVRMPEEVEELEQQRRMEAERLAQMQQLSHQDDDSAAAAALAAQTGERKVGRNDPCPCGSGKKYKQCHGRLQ

[2] = biological target: T1, Ubiquitin-activating enzyme e1, putative (Leishmania donovani (strain BPK282A1)) (UniProt E9BSI1); experiment: Leishmania donovani Ubiquitin Activating Enzyme (LdE1); assay type: functional; settings: 30 µM
T1 sequence (whole entry): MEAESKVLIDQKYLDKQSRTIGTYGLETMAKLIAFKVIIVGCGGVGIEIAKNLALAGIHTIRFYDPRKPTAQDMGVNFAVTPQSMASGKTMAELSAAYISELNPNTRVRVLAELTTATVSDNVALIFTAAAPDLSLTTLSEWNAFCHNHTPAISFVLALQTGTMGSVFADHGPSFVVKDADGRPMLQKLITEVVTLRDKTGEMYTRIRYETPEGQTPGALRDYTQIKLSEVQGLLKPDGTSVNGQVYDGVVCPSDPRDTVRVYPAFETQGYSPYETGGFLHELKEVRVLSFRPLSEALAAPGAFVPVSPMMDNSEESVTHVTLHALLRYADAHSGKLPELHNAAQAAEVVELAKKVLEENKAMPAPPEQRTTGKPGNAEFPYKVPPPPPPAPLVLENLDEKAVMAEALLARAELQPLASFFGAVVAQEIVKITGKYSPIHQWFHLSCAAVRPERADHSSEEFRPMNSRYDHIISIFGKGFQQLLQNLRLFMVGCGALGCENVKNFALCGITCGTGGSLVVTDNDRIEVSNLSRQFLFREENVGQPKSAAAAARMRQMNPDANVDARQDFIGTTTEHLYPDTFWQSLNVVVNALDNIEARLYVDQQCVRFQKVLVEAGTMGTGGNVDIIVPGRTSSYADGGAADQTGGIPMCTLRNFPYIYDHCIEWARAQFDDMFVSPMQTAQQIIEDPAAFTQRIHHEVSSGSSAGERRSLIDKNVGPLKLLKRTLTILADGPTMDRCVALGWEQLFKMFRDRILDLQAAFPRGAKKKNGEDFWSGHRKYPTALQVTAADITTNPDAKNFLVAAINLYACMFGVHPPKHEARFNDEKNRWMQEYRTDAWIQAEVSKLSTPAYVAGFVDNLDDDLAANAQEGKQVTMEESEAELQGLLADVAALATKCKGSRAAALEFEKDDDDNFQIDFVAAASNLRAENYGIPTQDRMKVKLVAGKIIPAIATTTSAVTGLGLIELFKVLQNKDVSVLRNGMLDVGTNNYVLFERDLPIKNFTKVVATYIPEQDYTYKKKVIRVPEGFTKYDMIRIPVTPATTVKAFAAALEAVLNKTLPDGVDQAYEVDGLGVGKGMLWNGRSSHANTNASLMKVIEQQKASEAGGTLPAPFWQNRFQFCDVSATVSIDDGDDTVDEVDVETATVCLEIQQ

[3] = biological target: AMP-activated protein kinase, AMPK (Homo sapiens) (UniProt P54646+O43741+P54619+Q9UGJ0+Q9Y478+Q13131+Q9UGI9); experiment: AMP-dependent Kinase enzyme assay. An in vitro enzyme assay that detects ADP turnover that is directly proportional to AMPK activity. This uses naive AMPK that is activated during the assay with MK-8722; assay type: functional; settings: 30 µM
[4] = biological target: Sialic acid-binding Ig-like lectin 9 (Homo sapiens) (UniProt Q9Y336); experiment: Hs-Siglec9 ALPHAscreen SOP 20170721; settings: 10 µM
Chain of Sialic acid-binding Ig-like lectin 9 (Homo sapiens) (Q9Y336 whole entry): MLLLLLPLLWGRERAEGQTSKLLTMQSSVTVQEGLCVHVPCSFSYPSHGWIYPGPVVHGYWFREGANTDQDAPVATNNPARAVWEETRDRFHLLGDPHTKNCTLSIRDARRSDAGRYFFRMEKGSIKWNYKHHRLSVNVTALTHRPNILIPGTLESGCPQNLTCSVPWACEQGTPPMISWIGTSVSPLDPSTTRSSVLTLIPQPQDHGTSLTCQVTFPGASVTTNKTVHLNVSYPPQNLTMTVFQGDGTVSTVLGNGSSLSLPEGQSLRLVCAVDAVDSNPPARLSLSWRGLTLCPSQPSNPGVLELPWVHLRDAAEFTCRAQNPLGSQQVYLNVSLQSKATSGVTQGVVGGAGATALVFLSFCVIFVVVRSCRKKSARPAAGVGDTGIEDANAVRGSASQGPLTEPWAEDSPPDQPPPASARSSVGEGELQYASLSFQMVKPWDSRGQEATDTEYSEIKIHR

Trypanosoma cruzi = experiment: Trypanosoma cruzi phosphomannomutase and mannose-1-phosphate guanylyltransferase assay; assay type: functional; settings: 10 µM
[5] = biological target: T2, Arginase-2, mitochondrial (Homo sapiens) (UniProt P78540); experiment: in vitro enzyme assay to detect the production of urea directly proportional to the activity of Arginase II; assay type: functional; settings: 33.3 µM; note: in the data most compounds retested in dose-response had high values
T2 sequence (whole entry): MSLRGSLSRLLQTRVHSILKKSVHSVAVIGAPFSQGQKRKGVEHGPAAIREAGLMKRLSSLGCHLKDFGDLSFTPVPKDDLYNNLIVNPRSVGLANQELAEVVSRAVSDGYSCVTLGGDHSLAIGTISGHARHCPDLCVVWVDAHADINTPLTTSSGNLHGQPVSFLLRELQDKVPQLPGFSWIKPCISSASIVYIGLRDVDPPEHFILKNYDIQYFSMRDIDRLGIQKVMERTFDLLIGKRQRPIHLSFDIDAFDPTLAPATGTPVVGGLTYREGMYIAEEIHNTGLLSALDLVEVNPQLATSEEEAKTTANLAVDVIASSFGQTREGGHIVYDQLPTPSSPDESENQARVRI

[6] = biological target: T3, Proteasome subunit beta (Trypanosoma cruzi) (UniProt O96673); experiment: Trypanosoma cruzi proteasome chymotrypsin-like activity (TcProtChymo) assay.; note: in the data most compounds retested in dose-response had high values; assay type: functional; settings: 9.37 µM
T3 sequence (whole entry): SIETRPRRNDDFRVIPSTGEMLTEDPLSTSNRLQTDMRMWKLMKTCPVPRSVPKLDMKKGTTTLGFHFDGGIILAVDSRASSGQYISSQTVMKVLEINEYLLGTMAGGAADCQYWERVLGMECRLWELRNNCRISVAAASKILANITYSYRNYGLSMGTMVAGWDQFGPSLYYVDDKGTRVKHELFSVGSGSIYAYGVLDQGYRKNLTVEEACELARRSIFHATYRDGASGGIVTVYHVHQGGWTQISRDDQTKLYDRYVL

Homo sapiens = species: Homo sapiens; experiment: To identify inhibition of the IFN signalling (Jak-Stat) pathway via expression of an eGFP reporter gene under the control of an IFN-stimulated response element (ISRE) containing MxA promoter.; assay type: functional; settings: 30 µM
[7] = biological target: T4, Tyrosyl-tRNA synthetase, putative (Trypanosoma cruzi (strain CL Brener)) (UniProt Q4DSP6); experiment: Trypanosoma cruzi tyrosyl tRNA synthetase (TcYRS) _High Tyrosine SOP; assay type: functional; settings: 30 µM; note: in the data most compounds retested in dose-response had high values
T4 sequence (whole entry): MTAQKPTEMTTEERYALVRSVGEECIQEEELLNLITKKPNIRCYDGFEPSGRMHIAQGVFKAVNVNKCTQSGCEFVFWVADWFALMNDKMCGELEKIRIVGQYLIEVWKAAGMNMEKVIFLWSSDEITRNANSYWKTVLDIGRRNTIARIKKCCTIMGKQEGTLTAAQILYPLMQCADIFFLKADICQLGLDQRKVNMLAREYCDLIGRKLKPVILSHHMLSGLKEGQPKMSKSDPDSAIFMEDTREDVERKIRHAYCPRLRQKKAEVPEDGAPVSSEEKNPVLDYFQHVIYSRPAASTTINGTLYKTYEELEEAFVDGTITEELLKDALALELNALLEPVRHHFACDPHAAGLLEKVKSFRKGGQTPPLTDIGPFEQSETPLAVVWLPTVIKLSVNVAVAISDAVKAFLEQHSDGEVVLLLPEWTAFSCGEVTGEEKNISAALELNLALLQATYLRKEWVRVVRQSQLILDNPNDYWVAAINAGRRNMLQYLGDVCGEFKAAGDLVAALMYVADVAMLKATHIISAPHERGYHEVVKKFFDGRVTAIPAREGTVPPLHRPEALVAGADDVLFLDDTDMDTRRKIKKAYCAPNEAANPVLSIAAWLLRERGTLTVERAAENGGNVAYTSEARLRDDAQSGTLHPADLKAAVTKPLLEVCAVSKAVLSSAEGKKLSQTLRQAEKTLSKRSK

[8] = biological target: T4, Tyrosyl-tRNA synthetase, putative (Trypanosoma cruzi (strain CL Brener)); experiment: Trypanosoma cruzi tyrosyl tRNA synthetase (TcYRS) SOP; assay type: functional; settings: 30 µM
[9] = biological target: Chromo domain-containing protein 1 (Saccharomyces cerevisiae (strain ATCC 204508 / S288c) (Baker's yeast)) (UniProt P32657); experiment: ScCHD-1 Enzyme Inhibition Assay; assay type: functional; settings: 30 µM; note: in the data most compounds retested in dose-response had high values
Chain of Chromo domain-containing protein 1 (Saccharomyces cerevisiae (strain ATCC 204508 / S288c) (Baker's yeast)) (P32657 whole entry, the tested form may be a part): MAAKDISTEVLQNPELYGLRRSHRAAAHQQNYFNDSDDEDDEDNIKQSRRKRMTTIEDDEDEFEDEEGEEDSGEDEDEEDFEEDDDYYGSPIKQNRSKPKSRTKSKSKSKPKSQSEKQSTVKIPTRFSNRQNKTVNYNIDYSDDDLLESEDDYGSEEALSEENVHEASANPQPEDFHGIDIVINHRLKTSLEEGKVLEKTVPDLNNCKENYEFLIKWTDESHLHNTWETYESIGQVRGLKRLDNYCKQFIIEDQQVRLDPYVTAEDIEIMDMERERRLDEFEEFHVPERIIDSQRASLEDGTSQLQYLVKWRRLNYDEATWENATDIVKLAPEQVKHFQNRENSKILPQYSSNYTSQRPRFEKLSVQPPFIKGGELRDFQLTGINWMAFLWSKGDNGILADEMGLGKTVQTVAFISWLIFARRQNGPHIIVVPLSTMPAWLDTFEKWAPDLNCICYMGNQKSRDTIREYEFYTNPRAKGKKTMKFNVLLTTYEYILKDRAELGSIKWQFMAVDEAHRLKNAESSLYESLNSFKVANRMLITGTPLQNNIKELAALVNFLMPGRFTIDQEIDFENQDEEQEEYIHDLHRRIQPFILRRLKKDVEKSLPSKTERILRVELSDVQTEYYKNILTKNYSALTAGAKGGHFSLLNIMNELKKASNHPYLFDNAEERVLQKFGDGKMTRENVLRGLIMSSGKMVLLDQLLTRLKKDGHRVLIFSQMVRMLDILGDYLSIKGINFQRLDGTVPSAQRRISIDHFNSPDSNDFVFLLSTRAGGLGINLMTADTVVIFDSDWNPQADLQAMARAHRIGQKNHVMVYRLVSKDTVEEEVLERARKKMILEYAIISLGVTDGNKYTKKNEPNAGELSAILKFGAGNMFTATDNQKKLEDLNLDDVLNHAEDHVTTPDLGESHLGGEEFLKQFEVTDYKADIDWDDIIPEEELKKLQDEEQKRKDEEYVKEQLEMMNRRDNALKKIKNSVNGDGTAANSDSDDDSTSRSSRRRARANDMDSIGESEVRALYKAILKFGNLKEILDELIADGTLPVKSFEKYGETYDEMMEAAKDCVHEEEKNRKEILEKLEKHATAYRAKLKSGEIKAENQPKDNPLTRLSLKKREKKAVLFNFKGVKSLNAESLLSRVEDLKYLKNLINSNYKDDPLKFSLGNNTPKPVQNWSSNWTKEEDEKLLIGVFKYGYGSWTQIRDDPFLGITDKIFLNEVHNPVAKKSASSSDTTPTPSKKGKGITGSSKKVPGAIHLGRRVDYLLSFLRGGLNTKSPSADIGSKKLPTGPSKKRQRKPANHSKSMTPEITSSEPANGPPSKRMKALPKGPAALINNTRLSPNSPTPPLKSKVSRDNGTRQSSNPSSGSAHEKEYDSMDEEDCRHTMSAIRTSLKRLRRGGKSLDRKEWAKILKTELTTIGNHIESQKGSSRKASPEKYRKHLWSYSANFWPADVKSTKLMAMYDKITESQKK

SMILES	Percent Effect [1]	Percent Effect [2]	Percent Effect [3]	Percent Effect [4]	Percent Effect (Trypanosoma cruzi)	Percent Effect [5]	Percent Effect [6]	Percent Effect (Homo sapiens)	Percent Effect [7]	Percent Effect [8]	Percent Effect [9]
CCCNC(=O)COc1ccc(C)cn1	-4.18%	11%	-5.89%	4.96%	4.76%	-0.798%	6.59%	-7.03%	6.25%	-3.7%	-11.8%
CCOCCCn1c(NC(=O)c2cnn(C)c2)nc2ccccc21	-5.81%	5.2%	2.7%	15%	-1.69%	-1.07%	2.37%	11.1%	6.8%	14.6%	-2.58%
CCN1C(=O)C(C)(C)c2cc(NC(=O)c3ccco3)ccc21	-5.66%	10.4%	17.2%	5.8%	1.48%	-13.8%	12.7%	19.7%	12.9%	21%	0.612%
Cc1cc(NC(=O)CN2CCn3c(nnc3C(C)C)C2)no1	-2.36%	7.79%	2.84%	-23.1%	2.25%	-5.26%	16.6%	25.4%	5.71%	25.9%	-21.2%
CSCc1cccc(C(=O)N2CCN(CC(C)O)CC2)c1 (stereo not given)	-1.86%	-2.6%	-1.05%	3.73%	-7.68%	2.13%	11.8%	17.2%	1.94%	-2.44%	-1.72%
CC(C)c1noc(C(C)N2CCN(CCO)CC2)n1 (stereo not given)	0.448%	21.6%	-14.5%	-3.22%	-3.68%	-9.22%	12.2%	16.1%	5.42%	6.17%	-0.137%
CCc1nc(CN(C)C2CCN(Cc3ccc(C#N)cc3F)C2)no1 (stereo not given)	-6.15%	10.8%	-3.61%	-0.906%	-6.7%	-6.01%	12.6%	20.8%	7.39%	1.24%	-7.82%
O=C(NCc1ccco1)[C@H]1C[C@H]2OCC[C@H]2N(S(=O)(=O)C2CC2)C1	-3.9%	8%	-0.23%	14.7%	-2.7%	-26.7%	8.38%	-14%	-1.04%	15%	-8.9%
Cn1ccc(CN2CCC(Oc3ccccc3)CC2)cc1=O	-4.18%	18.2%	-0.911%	1.02%	-1.69%	-0.356%	4.05%	-2.92%	11.7%	24.4%	-10.1%
COCC1Cn2nnc(-c3cnn(C)c3)c2CN1Cc1ccc(C)s1 (stereo not given)	-0.562%	10.8%	12%	-1.82%	1.37%	18.3%	-0.0845%	48.1%	6.93%	6.1%	-4.26%
CC(=O)c1ccc(C(=O)NCCCOC(C)c2ccccc2)s1 (stereo not given)	-1.12%	7.89%	0.104%	-8.61%	1.07%	-8.28%	13.9%	21.8%	-3.19%	10.4%	-1.78%
Cc1ccc(C(=O)N2CCC(Oc3ccc(F)cc3F)CC2)c(=O)[nH]1	-4.74%	5.26%	3.18%	-2.22%	-7.52%	1.53%	8.69%	43.4%	0.49%	4.88%	-4.43%
CNc1oc(-c2cc(S(=O)(=O)N3CCCCCC3)c(C)o2)nc1C#N	-5.54%	-9.33%	2.78%	2.42%	5.5%	-3.35%	11.3%	8.06%	1.06%	10.3%	-7.07%
Cn1cc(C2CCCN2C(=O)c2ccc(Br)o2)cn1 (stereo not given)	-4.98%	13.2%	2.02%	-8.81%	-3.64%	1.08%	1.27%	16.1%	0.493%	1.24%	1.07%
CCO[C@@H]1CC[C@H]2[C@H]1OCCN2C(=O)C1CCOCC1	-5.85%	21.6%	-7.07%	5.16%	3.32%	3.33%	18.2%	2.97%	10.9%	1.22%	-4.28%
Cc1cccc(OCCC(=O)N2CCN(S(=O)(=O)N(C)C)CC2)c1C	1.47%	22.8%	-5.81%	-9.44%	0.661%	-3.42%	8.93%	39.5%	4.43%	16.5%	-13.5%
Cc1nc([C@@H]2C[C@@H]3CCN(C(=O)c4occc4C)C[C@H]3O2)no1	-6.42%	0%	6.51%	3.94%	-1.74%	-52.1%	4.1%	7.9%	-1.04%	-5%	-4.87%
CNC(=O)CS(=O)(=O)Cc1cc(Cl)c2c(c1)OCCCO2	-1.64%	12.7%	-5.11%	-6.27%	3.87%	-2.66%	7.62%	-4.79%	10.3%	24.1%	-6.28%
Cc1nc(NC2CCCC2)cc(C2CCN2C(=O)c2cccnc2)n1 (stereo not given)	-4.83%	23%	7.33%	1.33%	4.54%	-3.48%	10.8%	12.2%	6.45%	14.3%	-16%
NC(=O)c1ccc(S(=O)(=O)NC2CCN(Cc3ccccc3)C2=O)cc1 (stereo not given)	-3.79%	17.7%	9.8%	5.49%	0.472%	-3.42%	0.901%	2.7%	5.42%	11.4%	-6.86%
